Reference: PubChem BioAssay (NCI)
This is part of a sample that, as a whole, favours compounds with a hit. Of some 79,000 tested, about 15% had one in any assay. Calls of active or inactive are those of the source. Rule as the data show it: active = growth inhibition above about 70%; inactive = the rest.

Legend:
[1] = NCI Yeast Anticancer Drug Screen. Data for the rad52 strain (AID 147);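 also: 0% = growth of vehicle-treated control cultures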; conditions: S. cerevisiae rad52 mutant growth inhibition, stronger effect = higher value
Procedure, shortened: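 The repair-mutant yeast strain was incubated with compounds, then growth was read and inhibition derived relative to vehicle.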

[2] = NCI Yeast Anticancer Drug Screen. Data for the wt1 strain (AID 149);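 also: 0% = growth of vehicle-treated wt1 cultures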; conditions: S. cerevisiae wt1 strain (SPY 50644) growth inhibition, stronger effect = higher value
Procedure, shortened: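 Measured: growth of wt1 yeast under compound versus vehicle treatment, reported as inhibition.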

[3] = NCI Yeast Anticancer Drug Screen. Data for the rad50EPP+ strain (AID 151);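 also: 0% = growth of vehicle-treated control cultures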; conditions: S. cerevisiae rad50 mutant strain, stronger effect = higher value
Procedure, shortened: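 Vehicle-normalised growth inhibition; rad50EPP+ yeast strain, altered in DNA damage repair, compound-treated.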

[4] = NCI Yeast Anticancer Drug Screen. Data for the mgt1 strain (AID 153); conditions: S. cerevisiae mgt1 mutant growth inhibition, stronger effect = higher value
Procedure, shortened: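 Vehicle-normalized growth inhibition is determined in mgt1 yeast, a strain selected for a defined alteration in DNA repair or cell cycle control.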

[5] = NCI Yeast Anticancer Drug Screen. Data for the rad50 strain (AID 155);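 also: 0% = growth of vehicle-only cultures of the same strain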; conditions: S. cerevisiae rad50 strain growth inhibition, stronger effect = higher value
Procedure, shortened: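 Growth of the mutant yeast was measured after compound exposure and referenced to vehicle-treated cultures.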

[6] = NCI Yeast Anticancer Drug Screen. Data for the mec2-1 strain (AID 157); conditions: S. cerevisiae mec2-1 strain, stronger effect = higher value
Procedure, shortened: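 Mutant yeast (mec2-1) grown with compound; growth inhibition relative to vehicle control reported.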

[7] = NCI Yeast Anticancer Drug Screen. Data for the rad14 strain (AID 159);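 also: 0% = growth of vehicle-treated control cultures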; conditions: S. cerevisiae rad14 strain growth inhibition, stronger effect = higher value
Procedure, shortened: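 Here, inhibition of yeast growth was measured after compound exposure, using a strain with a genetic defect in DNA damage repair and vehicle-treated cultures as the reference.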

[8] = NCI Yeast Anticancer Drug Screen. Data for the sgs1 mgt1 strain (AID 161);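 also: 0% = growth of cultures given vehicle only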; conditions: S. cerevisiae sgs1 mgt1 strain, stronger effect = higher value
Procedure, shortened: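 Yeast cells carrying a defined DNA-repair defect were exposed to test compounds. Growth inhibition was measured relative to vehicle-treated controls.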

[9] = NCI Yeast Anticancer Drug Screen. Data for the CLN2oe strain (AID 163);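 also: 0% = growth of vehicle-only control cultures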; conditions: S. cerevisiae CLN2oe strain, stronger effect = higher value
Procedure, shortened: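 Compounds are applied to yeast harbouring a defined cell-cycle control change; reduced growth compared with vehicle-treated controls gives the value.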

[10] = NCI Yeast Anticancer Drug Screen. Data for the cln2 rad14 strain (AID 165);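 also: 0% = growth equal to vehicle treated cultures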; conditions: S. cerevisiae cln2 rad14 strain, stronger effect = higher value
Procedure, shortened: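 Readout is yeast growth inhibition versus vehicle-treated controls, using a strain with cln2 and rad14 alterations exposed to compound.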

[11] = NCI Yeast Anticancer Drug Screen. Data for the bub3 strain (AID 167); conditions: S. cerevisiae bub3 mutant strain, stronger effect = higher value
Procedure, shortened: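 Whole-cell yeast assay. The mutant strain was incubated with compounds, and growth inhibition was determined by comparison with vehicle-treated cells.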

[12] = NCI Yeast Anticancer Drug Screen. Data for the wt2 strain (AID 169);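 also: 0% = growth of vehicle-treated yeast cultures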; conditions: S. cerevisiae wt2 strain growth inhibition, stronger effect = higher value
Procedure, shortened: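 Against vehicle-treated controls, the growth of yeast exposed to each compound was compared, and the inhibition was recorded.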

[13] = NCI Yeast Anticancer Drug Screen. Data for the mlh1 strain (AID 171);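 also: 0% = growth of vehicle-treated control cultures of the same strain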; conditions: S. cerevisiae mlh1 strain growth inhibition, stronger effect = higher value
Procedure, shortened: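 Measured: yeast growth. Reference: vehicle-treated controls. Organism: strain with a defined alteration affecting DNA damage repair or cell cycle control, treated with compound.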

[14] = NCI Yeast Anticancer Drug Screen. Data for the sgs1 strain (AID 173);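 also: 0% = growth of vehicle-only control cultures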; conditions: S. cerevisiae sgs1 mutant, stronger effect = higher value
Procedure, shortened: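 Each compound was added to cultures of the altered yeast strain. Growth was recorded, and inhibition was derived by comparison with vehicle controls.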

[15] = NCI Yeast Anticancer Drug Screen. Data for the mlh1 rad18 strain (AID 175); conditions: S. cerevisiae mlh1 rad18 strain growth inhibition, stronger effect = higher value
Procedure, shortened: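 Genetically defined yeast (DNA repair-deficient) exposed to compounds; growth inhibition determined relative to vehicle.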

[16] = NCI Yeast Anticancer Drug Screen. Data for the rad18 strain (AID 177); conditions: S. cerevisiae rad18 mutant growth inhibition, stronger effect = higher value
Procedure, shortened: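 Vehicle-treated cultures served as the baseline for scoring compound-induced growth inhibition in DNA-repair-mutant yeast.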

[17] = at 5.0 µM (retest, dose inferred, filed as 0.5)
[18] = at 50.0 µM (retest, dose inferred, filed as 5.0)

Measured: growth inhibition

O=Nc1ccc(Nc2ccccc2)cc1
inactive: [1]; at 1.2 µM -40% | [1]; at 3.7 µM -58% | [1]; at 11.0 µM -71% | [1]; at 33.0 µM -11% | [2]; at 1.2 µM -33% | [2]; at 3.7 µM -26% | [2]; at 11.0 µM -13% | [2]; at 33.0 µM 28% | [3]; at 1.2 µM -14% | [3]; at 3.7 µM -10% | [3]; at 11.0 µM 29% | [4]; at 1.2 µM -50% | [4]; at 3.7 µM -60% | [4]; at 11.0 µM -32% | [4]; at 33.0 µM 63% | [5]; at 1.2 µM -41% | [5]; at 3.7 µM -45% | [5]; [17] 2% | [5]; at 11.0 µM -32% | [5]; at 33.0 µM 39% | [5]; [18] 30% | [6]; at 1.2 µM -33% | [6]; at 3.7 µM -38% | [6]; [17] -10% | [6]; at 11.0 µM -35% | [7]; at 1.2 µM -23% | [7]; at 3.7 µM -28% | [7]; at 11.0 µM -44% | [7]; at 33.0 µM 37% | [8]; [17] -5% | [8]; [18] 13% | [9]; at 1.2 µM -44% | [9]; at 3.7 µM -35% | [9]; at 11.0 µM -5% | [10]; [17] 29% | [10]; [18] 68% | [11]; at 1.2 µM -31% | [11]; at 3.7 µM -14% | [11]; [17] 4% | [11]; at 11.0 µM -16% | [12]; at 1.2 µM -52% | [12]; at 3.7 µM -47% | [12]; at 11.0 µM -59% | [12]; at 33.0 µM 54% | [13]; at 1.2 µM -42% | [13]; at 3.7 µM -36% | [13]; at 11.0 µM -26% | [14]; at 1.2 µM -40% | [14]; at 3.7 µM -42% | [14]; at 11.0 µM -28% | [14]; at 33.0 µM 55% | [15]; [17] 26% | [16]; at 1.2 µM -33% | [16]; at 3.7 µM -24% | [16]; at 11.0 µM 9%
active: [1]; at 100.0 µM 96% | [2]; at 100.0 µM 97% | [3]; at 33.0 µM 97% | [3]; at 100.0 µM 96% | [4]; at 100.0 µM 97% | [5]; at 50.0 µM 88.8% | [5]; at 100.0 µM 95% | [6]; at 33.0 µM 84% | [6]; [18] 95% | [6]; at 50.0 µM 91% | [6]; at 100.0 µM 97% | [7]; at 100.0 µM 96% | [8]; at 50.0 µM 93.2% | [9]; at 33.0 µM 97% | [9]; at 100.0 µM 96% | [10]; at 50.0 µM 86.3% | [11]; at 33.0 µM 97% | [11]; [18] 91% | [11]; at 50.0 µM 90.5% | [11]; at 100.0 µM 97% | [12]; at 100.0 µM 97% | [13]; at 33.0 µM 83% | [13]; at 100.0 µM 96% | [14]; at 100.0 µM 97% | [15]; [18] 93% | [15]; at 50.0 µM 89.5% | [16]; at 33.0 µM 77% | [16]; at 100.0 µM 96%

CN(Cc1cnc2nc(N)nc(N)c2n1)c1ccc(C(=O)NC(CCC(=O)O)C(=O)O)c2ccccc12 (stereo not given)
active: [1]; at 33.0 µM 90% | [1]; at 100.0 µM 93% | [2]; at 100.0 µM 90% | [3]; at 100.0 µM 79% | [4]; at 100.0 µM 79% | [5]; at 33.0 µM 89% | [5]; [18] 80% | [5]; at 50.0 µM 81.2% | [5]; at 100.0 µM 92% | [6]; at 3.7 µM 72% | [6]; [17] 72% | [6]; at 11.0 µM 92% | [6]; at 33.0 µM 95% | [6]; [18] 94% | [6]; at 50.0 µM 87.2% | [6]; at 100.0 µM 96% | [7]; at 33.0 µM 82% | [7]; at 100.0 µM 91% | [8]; [18] 71% | [8]; at 50.0 µM 72.7% | [11]; [18] 72% | [11]; at 50.0 µM 80.3% | [11]; at 100.0 µM 84% | [12]; at 100.0 µM 78% | [13]; at 100.0 µM 83% | [14]; at 33.0 µM 82% | [14]; at 100.0 µM 85% | [15]; [18] 72% | [16]; at 33.0 µM 79% | [16]; at 100.0 µM 89%
inactive: [1]; at 1.2 µM 16% | [1]; at 3.7 µM 24% | [1]; at 11.0 µM 66% | [2]; at 1.2 µM 12% | [2]; at 3.7 µM 17% | [2]; at 11.0 µM 28% | [2]; at 33.0 µM 69% | [3]; at 1.2 µM 5% | [3]; at 3.7 µM 24% | [3]; at 11.0 µM 41% | [3]; at 33.0 µM 57% | [4]; at 1.2 µM -18% | [4]; at 3.7 µM 1% | [4]; at 11.0 µM 25% | [4]; at 33.0 µM 51% | [5]; at 1.2 µM -2% | [5]; at 3.7 µM 22% | [5]; [17] -4% | [5]; at 11.0 µM 60% | [6]; at 1.2 µM 17% | [7]; at 1.2 µM -2% | [7]; at 3.7 µM 11% | [7]; at 11.0 µM 49% | [8]; [17] 27% | [9]; at 1.2 µM -14% | [9]; at 3.7 µM -12% | [9]; at 11.0 µM -28% | [9]; at 33.0 µM 7% | [9]; at 100.0 µM 58% | [10]; [17] -6% | [10]; [18] 45% | [10]; at 50.0 µM 35.1% | [11]; at 1.2 µM -5% | [11]; at 3.7 µM -7% | [11]; [17] -49% | [11]; at 11.0 µM 2% | [11]; at 33.0 µM 57% | [12]; at 1.2 µM -50% | [12]; at 3.7 µM -45% | [12]; at 11.0 µM -4% | [12]; at 33.0 µM 39% | [13]; at 1.2 µM 17% | [13]; at 3.7 µM 32% | [13]; at 11.0 µM 42% | [13]; at 33.0 µM 66% | [14]; at 1.2 µM 26% | [14]; at 3.7 µM 36% | [14]; at 11.0 µM 58% | [15]; [17] -13% | [16]; at 1.2 µM 17% | [16]; at 3.7 µM 25% | [16]; at 11.0 µM 38%

COc1ccc(N=N/C(=N\NC(=O)c2cc(Br)ccc2O)c2ccc(N(CCC#N)CCC#N)cc2OC)cc1
active: [1]; at 100.0 µM 71% | [5]; at 100.0 µM 82%
inactive: [1]; at 1.2 µM 29% | [1]; at 3.7 µM 44% | [1]; at 11.0 µM 44% | [1]; at 33.0 µM 57% | [2]; at 1.2 µM 15% | [2]; at 3.7 µM 17% | [2]; at 11.0 µM 9% | [2]; at 33.0 µM 5% | [2]; at 100.0 µM 51% | [3]; at 1.2 µM -4% | [3]; at 3.7 µM -7% | [3]; at 11.0 µM -11% | [3]; at 33.0 µM -19% | [3]; at 100.0 µM 24% | [4]; at 1.2 µM 33% | [4]; at 3.7 µM 35% | [4]; at 11.0 µM 24% | [4]; at 33.0 µM 46% | [4]; at 100.0 µM 69% | [5]; at 1.2 µM 46% | [5]; at 3.7 µM 43% | [5]; [17] 20% | [5]; at 11.0 µM 49% | [5]; at 33.0 µM 59% | [5]; [18] 25% | [5]; at 50.0 µM 45.1% | [6]; at 1.2 µM -4% | [6]; at 3.7 µM -6%
